Source: the supplement of paper PMC8728848
Many of the other results were omitted from the sample, so the strongest signals are more common in it than they were.

Key:
Assay in all cases: glycan array binding signal (z-score within array); higher = stronger binding
Conditions in all cases: glycan notation: IUPAC condensed, linker removed; mutation: N288D, K313I
[1] = target: GlcNAc(b1-2)Man(a1-3)[GlcNAc(b1-4)][GlcNAc(b1-2)Man(a1-6)]Man(b1-4)GlcNAc(b1-4)[Fuc(a1-6)]GlcNAc
Procedure, shortened: (§1)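 Glycan array data came from 3228 arrays in the Consortium for Functional Glycomics database, and only arrays with an available protein sequence were kept. Glycan names were put into IUPAC-condensed notation, and columns mapping to the same glycan were averaged. The binding signal is a within-array Z-score, averaged across arrays of one protein sequence run at different concentrations or buffers and across linkers. A negative Z-score can be read as non-binding.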

[2] = target: GlcNAc(b1-2)[GlcNAc(b1-4)]Man(a1-3)[GlcNAc(b1-2)Man(a1-6)]Man(b1-4)GlcNAc(b1-4)GlcNAc
Procedure, shortened: as §1

[3] = target: GlcNAc(b1-2)[GlcNAc(b1-4)]Man(a1-3)[GlcNAc(b1-4)][GlcNAc(b1-2)[GlcNAc(b1-6)]Man(a1-6)]Man(b1-4)GlcNAc(b1-4)[Fuc(a1-6)]GlcNAc
Procedure, shortened: as §1

[4] = target: GlcNAc(b1-2)[GlcNAc(b1-6)]Man(a1-6)[GlcNAc(b1-2)Man(a1-3)]Man(b1-4)GlcNAc(b1-4)GlcNAc
Procedure, shortened: as §1

[5] = target: GlcNAc(b1-2)[GlcNAc(b1-6)]Man(a1-6)[GlcNAc(b1-4)][GlcNAc(b1-2)Man(a1-3)]Man(b1-4)GlcNAc(b1-4)GlcNAc
Procedure, shortened: as §1

[6] = target: GlcNAc(b1-3)Gal(b1-4)GlcNAc
Procedure, shortened: as §1

[7] = target: GlcNAc(b1-3)Gal(b1-4)GlcNAc(b1-2)[GlcNAc(b1-3)Gal(b1-4)GlcNAc(b1-6)]Man(a1-6)[GlcNAc(b1-3)Gal(b1-4)GlcNAc(b1-2)Man(a1-3)]Man(b1-4)GlcNAc(b1-4)GlcNAc
Procedure, shortened: as §1

[8] = target: GlcNAc(b1-3)Gal(b1-4)GlcNAc(b1-3)Gal(b1-4)GlcNAc(b1-2)[GlcNAc(b1-3)Gal(b1-4)GlcNAc(b1-3)Gal(b1-4)GlcNAc(b1-6)]Man(a1-6)[GlcNAc(b1-3)Gal(b1-4)GlcNAc(b1-3)Gal(b1-4)GlcNAc(b1-2)Man(a1-3)]Man(b1-4)GlcNAc(b1-4)[Fuc(a1-6)]GlcNAc
Procedure, shortened: as §1

[9] = target: GlcNAc(b1-3)Gal(b1-4)GlcNAc(b1-3)Gal(b1-4)GlcNAc(b1-3)Gal(b1-4)GlcNAc(b1-2)[GlcNAc(b1-3)Gal(b1-4)GlcNAc(b1-3)Gal(b1-4)GlcNAc(b1-3)Gal(b1-4)GlcNAc(b1-6)]Man(a1-6)[GlcNAc(b1-3)Gal(b1-4)GlcNAc(b1-3)Gal(b1-4)GlcNAc(b1-3)Gal(b1-4)GlcNAc(b1-2)Man(a1-3)]Man(b1-4)GlcNAc(b1-4)[Fuc(a1-6)]GlcNAc
Procedure, shortened: as §1

[10] = target: GlcNAc(b1-3)Gal(b1-4)GlcNAc(b1-3)Gal(b1-4)GlcNAc(b1-3)Gal(b1-4)GlcNAc(b1-3)Gal(b1-4)GlcNAc(b1-2)Man(a1-3)[GlcNAc(b1-3)Gal(b1-4)GlcNAc(b1-3)Gal(b1-4)GlcNAc(b1-3)Gal(b1-4)GlcNAc(b1-3)Gal(b1-4)GlcNAc(b1-2)Man(a1-6)]Man(b1-4)GlcNAc(b1-4)[Fuc(a1-6)]GlcNAc
Procedure, shortened: as §1

[11] = target: GlcNAc(b1-3)Gal(b1-4)GlcNAc(b1-6)[GlcNAc(b1-3)]Gal(b1-4)GlcNAc
Procedure, shortened: as §1

GlcNAc(b1-3)GalNAc = target: GlcNAc(b1-3)GalNAc
Procedure, shortened: as §1

[12] = target: GlcNAc(b1-3)[GlcNAc(b1-6)]Gal(b1-4)GlcNAc
Procedure, shortened: as §1

Kdn(a2-3)Gal(b1-3)GlcNAc = target: Kdn(a2-3)Gal(b1-3)GlcNAc
Procedure, shortened: as §1

[13] = target: Neu5Ac(a2-3)Gal(b1-3)GlcNAc(b1-6)GalNAc
Procedure, shortened: as §1

[14] = target: Neu5Ac(a2-3)Gal(b1-3)[Fuc(a1-4)]GlcNAc(b1-3)Gal(b1-3)[Fuc(a1-4)]GlcNAc
Procedure, shortened: as §1

[15] = target: Neu5Ac(a2-3)Gal(b1-3)[Neu5Ac(a2-6)]GlcNAc(b1-3)[Fuc(a1-3)[Gal(b1-4)]GlcNAc(b1-6)]Gal(b1-4)Glc
Procedure, shortened: as §1

[16] = target: Neu5Ac(a2-3)Gal(b1-4)GlcNAc(b1-6)GalNAc
Procedure, shortened: as §1

[17] = target: Neu5Ac(a2-3)Gal(b1-4)GlcNAc6S
Procedure, shortened: as §1

[18] = target: Neu5Ac(a2-3)Gal(b1-4)[Fuc(a1-3)]GlcNAc(b1-2)Man
Procedure, shortened: as §1

[19] = target: Neu5Ac(a2-3)Gal(b1-4)[Fuc(a1-3)]GlcNAc(b1-3)Gal
Procedure, shortened: as §1

[20] = target: Neu5Ac(a2-3)Gal(b1-4)[Fuc(a1-3)]GlcNAc(b1-3)GalNAc
Procedure, shortened: as §1

[21] = target: Neu5Ac(a2-6)Gal(b1-4)GlcNAc(b1-2)Man(a1-6)[GlcNAc(b1-2)Man(a1-3)]Man(b1-4)GlcNAc(b1-4)GlcNAc
Procedure, shortened: as §1

[22] = target: Neu5Ac(a2-6)Gal(b1-4)GlcNAc(b1-2)Man(a1-6)[Man(a1-3)]Man(b1-4)GlcNAc(b1-4)GlcNAc
Procedure, shortened: as §1

[23] = target: Neu5Ac(a2-6)Gal(b1-4)GlcNAc(b1-3)Gal(b1-4)GlcNAc(b1-6)[Gal(b1-3)]GalNAc
Procedure, shortened: as §1

[24] = target: Neu5Ac(a2-6)Gal(b1-4)GlcNAc(b1-6)GalNAc
Procedure, shortened: as §1

[25] = target: Neu5Ac(a2-8)Neu5Ac(a2-8)Neu5Ac(a2-8)Neu5Ac(a2-3)[GalNAc(b1-4)]Gal(b1-4)Glc
Procedure, shortened: as §1

Neu5Ac(b2-6)GalNAc = target: Neu5Ac(b2-6)GalNAc
Procedure, shortened: as §1

[26] = target: Neu5Ac9Ac(a2-3)Gal(b1-4)GlcNAc
Procedure, shortened: as §1

B1: Langerin (Homo sapiens), Q9UJ71 (protein)
chain: STLNAQIPELKSDLEKASALNTKIRALQGSLENMSKLLKRQNDILQVVSQGWKYFKGNFYYFSLIPKTWYSAEQFCVSRNSHLTSVTSESEQEFLYKTAGGLIYWIGLTKAGMEGDWSWVDDTPFNKVQSARFWIPGEPNDAGNNEHCGNIKAPSLQAWNDAPCDITFLFICKRPYVPSEP
glycan array binding signal (z-score) [1]: 1.18 | glycan array binding signal (z-score) [2]: 0.028 | glycan array binding signal (z-score) [3]: 1.91 | glycan array binding signal (z-score) [4]: -0.239 | glycan array binding signal (z-score) [5]: 0.046 | glycan array binding signal (z-score) [6]: 1.72 | glycan array binding signal (z-score) [7]: 2.14 | glycan array binding signal (z-score) [8]: 16.7 | glycan array binding signal (z-score) [9]: 0.284 | glycan array binding signal (z-score) [10]: 2.34 | glycan array binding signal (z-score) [11]: 5.4 | glycan array binding signal (z-score) (GlcNAc(b1-3)GalNAc): -0.205 | glycan array binding signal (z-score) [12]: 4.87 | glycan array binding signal (z-score) (Kdn(a2-3)Gal(b1-3)GlcNAc): -0.115 | glycan array binding signal (z-score) [13]: -0.092 | glycan array binding signal (z-score) [14]: -0.088 | glycan array binding signal (z-score) [15]: -0.298 | glycan array binding signal (z-score) [16]: -0.165 | glycan array binding signal (z-score) [17]: -0.294 | glycan array binding signal (z-score) [18]: -0.159 | glycan array binding signal (z-score) [19]: -0.338 | glycan array binding signal (z-score) [20]: 0.034 | glycan array binding signal (z-score) [21]: -0.278 | glycan array binding signal (z-score) [22]: -0.187 | glycan array binding signal (z-score) [23]: -0.179 | glycan array binding signal (z-score) [24]: 0.078 | glycan array binding signal (z-score) [25]: -0.254 | glycan array binding signal (z-score) (Neu5Ac(b2-6)GalNAc): -0.196 | glycan array binding signal (z-score) [26]: -0.434
